# Source: PubChem BioAssay AID504444 (National Center for Advancing Translational Sciences (NCATS), 2011)
# In all, about 360,000 compounds went through this assay and about 7,500 (2.1%) were called active. Where a call stands in place of a potency, no number is given. Another 20% or so got no clear call; they are omitted. The call rests on the fitted dose curve; in most records, active means well fitted inhibition curve with a large enough effect; inconclusive means small, poorly fitted or top-dose-only effect, or effect the other way; inactive means flat fitted curve, though single readings scatter. Only a selection was taken, and actives are over-represented in it overall.
# Assay: Nrf2 qHTS screen for inhibitors; further: nearly all actives have a fitted effect of over 60% in size
# Conditions: A549 ARE-Fluc reporter, luciferase luminescence, 18-24 h; series mostly up to 46 µM
# Method in brief: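 Reporter: ARE-Fluc in A549. Exposure: 18-24 h, 37 °C, 5% CO2, 5% FBS OPTI-MEM. Readouts: fluorescent cytotoxicity (CellTiter-Fluor), then luminescent Nrf2 signal after BugLite.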
# Potency means the concentration at half of the fitted maximal effect.
Structure (SMILES),Potency,"activity change, negative = inhibition"
COc1ccc(CNC(=O)COc2ccccc2C(=O)c2cnn(-c3ccccc3)c2)cc1OC,inactive,
Cc1ccccc1-c1cc(C(=O)NCc2cccs2)n(CC2CC(c3cccnc3)=NO2)n1 (stereo unspecified),20.6 µM (active),
CC(C)c1ccc(S(=O)(=O)Nc2ccc(O)c(Sc3nc4ccccc4s3)c2)cc1,inactive,
COc1ccc(NS(=O)(=O)c2ccc(O)c(C(=O)OCC(=O)NC3CCCCC3)c2)cc1,inactive,
COc1ccccc1-c1ccnc2[nH]n(-c3ccccc3)c(=O)c12,inactive,
CC1CCCCC1NCC(=O)Nc1ccccc1C(=O)Nc1ccccc1 (stereo unspecified),inactive,
COc1ccccc1CNC(=O)c1ccc(CS(=O)c2ccccc2Cl)o1 (stereo unspecified),inactive,
COc1ccc(S(=O)(=O)N2C[C@H]3CON(C)[C@H]3C[C@H]2c2cccc(Br)c2)cc1,inactive,
CCNC(=O)c1ccc(OCC(=O)Nc2ccc(F)cc2)c(OC)c1,inactive,
O=C(NC(c1ccco1)c1cc(Cl)c2cccnc2c1O)c1ccccc1 (stereo unspecified),inactive,
CC1(C)CCc2cc(S(=O)(=O)N3CCN(c4nc(-c5cccs5)nc5ccccc45)CC3)ccc2O1,inactive,
O=C(Cc1c(F)cccc1Cl)Nc1ncc([N+](=O)[O-])s1,16.4 µM (active),
O=C(N[C@H]1C/C=C\C(c2cccc(F)c2)N(Cc2ccccc2)C(=O)C1)OCC1c2ccccc2-c2ccccc21 (stereo partly specified),inactive,
COC(=O)c1c(NC(=O)CSc2nncs2)sc2c1CCCCC2,18.4 µM (active),
N#Cc1nc(Cc2cccc3ccccc23)oc1NCc1ccc2c(c1)OCO2,inactive,
Cc1cc(C)cc(C(=O)NC(CC(N)=O)c2ccc(N3CCC(N4CCCCC4)CC3)c([N+](=O)[O-])c2)c1 (stereo unspecified),inactive,
CCOc1cc(N2CCOCC2)c(OCC)cc1NC(=O)COC(=O)[C@H](Cc1c[nH]c2ccccc12)NC(C)=O,inactive,
O=C(Cc1ccc(Br)cc1)N1CCN(c2ccccn2)CC1,inactive,
COc1ccc(-n2nnnc2SCC(=O)NCc2cccs2)cc1,inactive,
CCOC(=O)C1=C(CN2CCc3ccccc32)NC(=O)NC1c1cccc([N+](=O)[O-])c1 (stereo unspecified),inactive,
Oc1ccccc1N1CCN(c2ncnc3sc(-c4ccccc4)cc23)CC1,inactive,
COc1ccccc1-c1cc(C(F)(F)F)nc(S(=O)(=O)CCCC(=O)Nc2ccc(F)cc2F)n1,,10.4% [at 9.27 µM] (inactive)
CC(=O)N1c2ccc(S(=O)(=O)N3CCC(C(=O)NCc4ccc(F)cc4)CC3)cc2CC1C (stereo unspecified),inactive,
CC(C)S(=O)(=O)c1csc(NC(=O)Nc2ccc(Cl)cc2)c1Cl,20.6 µM (active),
O=S(=O)(c1ccc(SCc2ccc(Br)cc2)nc1)N1CCOCC1,inactive,
Cc1cccc(Nc2nc(NCCO)nc(N3CCCC3)n2)c1,inactive,
